# Compound activity (PubChem BioAssay)
# HP1b chromo inh: HP1-beta chromodomain-methylated histone interaction inhibition; P83916; AlphaScreen HP1-beta / biotin-H3K9me3 peptide binding; Potency, µM (titrated, usually from 114 µM), without a hit: at the top dose activity change, negative = inhibition, usual class: inhibitors; 390,000 tested, 0.56% active; further: nearly all actives have a fitted effect of over 70% in size
#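 AlphaScreen: HP1-beta (50 nM) preformed 30 min with biotin-H3(1-18)K9me3 peptide (50 nM) in PBS pH 7.4, 0.01% Tween-20. Compound added for 30 min at RT, then streptavidin donor/nickel chelate acceptor beads (10 ug/mL) for 30 min.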
# Sfp inh: blocks B. subtilis Sfp PPTase activity. Q9F4F7. Biochemical Sfp PPTase activity, qHTS. Potency, µM, for the others: largest response in the series, negative = inhibition, hits mostly inhibitors. 310,000 tested, 3.5% active. AID 1490;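 further: the enzyme is Sfp with the accession as filed and its product quenches rhodamine fluorescence; 0% = enzyme reaction without inhibitor and -100% = no enzyme wells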
#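 Step 1, compound plus 15 nM Sfp-PPTase, 15 min, room temperature. Step 2, add rhodamine-CoA (5 uM) and BHQ-2-YbbR (12.5 uM). Step 3, read 525/598 nm fluorescence at 0 and 30 min.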
# G9a inh: inhibitors of human histone lysine methyltransferase G9a | Q96KQ7 | G9a H3K9 monomethylation, AlphaScreen, 2 h | Potency, µM (doses to about 102 µM), for inactives: top-dose activity, negative = inhibition, usual class: inhibitors | 350,000 tested, 8.8% active; further: on the % scale 0 is the no-effect control and ±100 the full control effect; nearly all actives have a fitted effect of over 75% in size
#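 AlphaScreen detection with an anti-monomethyl H3K9 antibody quantified product after a 2 h room-temperature reaction containing 500 nM biotinylated H3K9 peptide, 20 µM SAM and 20 nM enzyme, which had been preincubated 15 min with compound.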
# JMJD2A Tudor: JMJD2A Tudor domain (human) inhibition. AlphaScreen JMJD2A-Tudor / H3K4me3 peptide binding. Potency, µM (top dose mostly 114 µM), for the others: at the top dose activity change, negative = inhibition, hits mostly inhibitors. 390,000 tested, 4.4% active. O75164. AID 504339; further: on the % scale 0 is the no-effect control and ±100 the full control effect; nearly all actives have a fitted effect of over 50% in size
# BAZ2B inh: blocks human BAZ2B; AID 504333; Potency, µM (top dose mostly 114 µM), inactives show top-dose activity change, negative = inhibition, usual class: inhibitors; 360,000 tested, 4.4% active; Q9UIF8; AlphaScreen BAZ2B-H3K14Ac peptide displacement; further: on the % scale 0 is the no-effect control and ±100 the full control effect; nearly all actives have a fitted effect of over 60% in size
#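 AlphaScreen luminescence quantifies BAZ2B engagement of H3K14Ac peptide; the protein and biotinylated peptide are both at 50 nM final, buffer PBS pH 7.4 with 0.01% Tween-20, all steps at room temperature.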
# An asterisk follows results filed as active; ? = inconclusive; nt = not tested or not shown; [ ] = dose if it differs, or a comment. Sampled rows, rich in hits. Any-hit rate of the full collection: about 12%. The call rests on the fitted dose curve; in most records, active means well fitted curve in the direction sought with a large enough effect; inconclusive means small, poorly fitted or top-dose-only effect, or another doubt; inactive means no such curve, though single readings can be large; an effect the other way counts as inactive or inconclusive. Potency means the concentration at half of the fitted maximal effect.
SMILES,HP1b chromo inh,Sfp inh,G9a inh,JMJD2A Tudor,BAZ2B inh
COc1cc(/C=C/c2cccc[n+]2C)ccc1OCC(=O)Nc1cccc(Cl)c1,-10.0%,-17.0%,50.1µM*,-5.7%,?
O=C1Nc2ccccc2SC1c1ccccc1 (stereo not given),31.1%,16.8%,-8.1%[0.501 µM],-22.1%,-7.1%
CCN(CC)CCN1C(=O)C(=O)/C(=C(/O)c2c(C)[nH]c(C(=O)OC)c2C)C1c1ccccc1 (stereo not given),18.3%,16.8%,7.8%[12.7 µM],-18.0%,1.0%
CCOC(=O)COc1ccc2c3c(c(=O)oc2c1C)CCC3,41.1%,2.5%,-2.4%[12.7 µM],-0.3%,-1.2%
COC(=O)c1ccc(NC(=O)COC(=O)COc2cccc3c2OC(C)(C)C3)cc1,33.1%,nt,24.5%[59 µM],-6.8%,6.0%
C#C[C@]1(OC(C)=O)CC[C@H]2[C@@H]3CCC4=CC(=O)CC[C@@H]4[C@H]3CC[C@@]21C,nt,-21.9%,20.1%[59 µM],nt,nt
COC(=O)NC(c1ccccc1)C1(C(=O)OC)C(=O)Cc2ccccc21 (stereo not given),nt,-1.6%,nt,nt,nt
O=C1c2ccccc2C(=O)c2c1cccc2N1CCCC1,?,-19.2%,3.98µM*,5.01µM*,5.01µM*
COc1ccc(C=O)cc1COc1ccc(C)cc1[N+](=O)[O-],32.5%,-7.8%,?,-20.9%,?
CC(C)[C@@H](CC(=O)N[C@@H]1CCCC[C@H]1C(=O)N[C@H](CC(=O)N[C@@H](CCC(=O)O)CC(=O)O)Cc1ccccc1)NC(=O)C[C@H](Cc1c[nH]c2ccccc12)NC(=O)[C@@H]1CCCC[C@H]1N,nt,-4.5%,nt,nt,nt
CCOc1ccc(CNC(=O)CN2C(=O)C(c3ccccc3)Oc3cccnc32)cc1 (stereo not given),30.3%,2.1%,28.5%,-23.6%,70.8µM*
COc1ccc(C/C(C)=N/NS(=O)(=O)c2ccc(Br)cc2)cc1,30.2%,-17.7%,25.1µM*,-17.4%,3.2%
COc1cccc([C@@H]2Oc3ccc(OC)cc3C[C@H]2OC(=O)NS(=O)(=O)c2ccc(C)cc2)c1,nt,-5.2%,nt,nt,nt
CCOc1ccc(-n2c(-c3ccc(Br)cc3)c[n+]3c2CCCCC3)cc1,7.3%,5.7%,1.12µM*,-13.9%,nt
Cc1cc(C)n(-c2nnc(C)n2/N=C/c2ccccc2O)n1,3.8%,-14.1%,-32.7%[12.7 µM],7.94µM*,-3.7%
COc1ccc(N2CCN(c3nc4cc(C)ccc4cc3C=O)CC2)cc1,?,-5.0%,25.1µM*,22.4µM*,12.6µM*
Cc1ccc(NC(=O)c2c(C)nc3sc(C(=O)Nc4ccc(F)cc4)c(N)c3c2-c2ccc(C)o2)c(C)c1,36.3%,nt,10.9%[59 µM],0.3%,-3.9%
CC1CCN(c2ccc(NC(=O)C3CCCN3S(=O)(=O)c3ccc(F)cc3)cc2)CC1 (stereo not given),?,nt,10µM*,39.8µM*,44.7µM*
N#Cc1c(NC(=O)c2ccncc2)sc2c1CCC2,-19.4%,?,11.2µM*,63.1µM*,50.1µM*
CCOC(=O)c1cnn(-c2ccccc2)c1-c1ccncc1,34.8%,-4.8%,-0.8%,?,-5.3%
Cc1c(P(=S)(c2ccccc2)c2ccccc2)c2ccccc2n1C(=O)Cc1ccccc1,nt,nt,nt,-6.8%,nt
S=c1[nH]nc(-c2cccc(Cl)c2)n1Cc1ccccc1,35.6%,-18.3%,?,?,-35.4%
CCN(CC(=O)Nc1c(F)cccc1F)C(=O)c1cccc(-n2cnnn2)c1,22.8%,nt,?,-11.6%,-2.7%
O=C(Nc1ccccc1)C1CCCN1S(=O)(=O)c1cccs1 (stereo not given),25.4%,nt,?,-8.5%,-8.4%
COc1ccc(Cl)cc1NC(=O)CSc1nc2c([nH]c3ccccc32)c(=O)n1-c1ccccc1,5.5%[57 µM],nt,-26.2%[59 µM],-17.1%,-16.4%
SMILES,HP1b chromo inh,Sfp inh,G9a inh,JMJD2A Tudor,BAZ2B inh
O=C(O)c1nnsc1-c1csnn1,9.2%,nt,nt,-16.7%,nt
Cn1cnc([N+](=O)[O-])c1Oc1ccc2ccccc2c1,22.6%,-13.7%,50.1µM*,-23.6%,-7.1%
NC(=O)C1CCN(c2oc(-c3ccccc3F)nc2S(=O)(=O)c2ccc(Cl)cc2)CC1,53.3%,?,?,-20.1%,-25.0%
COC(=O)c1c(-c2cccs2)csc1NC(=O)c1ccc(OC)c(OC)c1,?,nt,2.82µM*,-32.8%,-26.7%
Cc1c(-c2nnc(SCC(=O)Nc3ccccc3F)o2)nnn1-c1ccc(F)cc1,7.7%[57 µM],nt,-3.9%[59 µM],-20.4%,-18.8%
CN1CCC(Oc2ccc(Sc3ccccc3)cc2)CC1,16.4%,-9.5%,-5.5%[59 µM],-24.3%,-20.9%
CC(C)c1nnc(NC(=O)CN2C(=O)c3ccccc3C2=O)s1,41.6%,-12.1%,nt,-24.7%,-35.3%
COc1ccc([C@@H]2[C@@H]3C(=O)N(C(C)(C)C)C(=O)[C@@H]3[C@]3(C)C(=O)N(c4cccc(Cl)c4)C(=O)N23)cc1,40.3%,nt,12.4%[12.7 µM],-20.4%,5.2%
Cc1nn(CCOc2ccccc2Cl)c(C)c1[N+](=O)[O-],10.0%,5.1%,50.1µM*,-7.7%,4.4%
O=C(CSc1nc2ccccc2c(=O)n1-c1ccccc1)N1CCCC1,32.4%,3.8%,50.1µM*,-2.4%,-15.4%
CCc1nnc2c3ccccc3nc(Nc3cc(C)cc(C)c3)n12,28.8%,nt,-19.7%[59 µM],-2.1%,-2.2%
O=C(NNC(=S)NC(=O)c1ccccc1)c1cccnc1,16.8%,-21.6%,22.4µM*,-18.2%,-1.9%
CC(=O)Nc1ccc(C(=O)CSc2nnc(Cn3nnc4ccccc43)n2C)cc1,10.5%,3.5%,79.4µM*,56.2µM*,3.6%
CC(=O)Nc1ccc(SCC(=O)Nc2sccc2C#N)cc1,15.1%,10.8%,?,-9.1%,-11.7%
COc1cc(CN2CCC(N3CCC(C(=O)N4CCCC4)CC3)CC2)cc2c1OCO2,31.5%,11.5%,nt,-13.8%,1.5%
S=c1[nH]nc(-c2ccccc2Br)n1Cc1ccccc1,-10.7%,-7.8%,nt,-74.2%,-2.7%
CCCCS(=O)CC(COC)OC(=O)c1ccccc1 (stereo not given),123.7%,0.6%,15.6%,-8.2%,?
COc1cc(-c2n[nH]c(=S)n2-c2ccccc2C(F)(F)F)cc(OC)c1OC,8.1%,-18.1%,3.55µM*,?,-16.1%
CC(Nc1nc(-c2ccc(F)cc2)cs1)c1nc2cc(Cl)c(Cl)cc2n1CCCO (stereo not given),21.0%,nt,nt,-26.4%,nt
Cc1cc(O)cc(O)c1C(=O)Cc1cscn1,12.8%,-9.1%,-45.9%,-8.2%,-29.9%
S=c1nc(-c2csc3c2CCCC3)[nH][nH]1,?,35.5µM*,16.0%[0.501 µM],?,-3.4%
CCOC(=O)c1c(NC(=O)c2c(C(=O)O)cccc2[N+](=O)[O-])sc2c1CCCC2,?,17.8µM*,8.91µM*,?,-23.7%
CCn1c(C)nc2cc(C(=O)N/N=C/c3cccc(O)c3O)ccc21,31.1%,6.0%,-31.5%,79.4µM*,79.4µM*
CCN(CC)CCCNC(=O)c1csc(Nc2cccc3ccccc23)n1,26.5%,-14.0%,nt,-26.8%,?
CCOC(=O)c1c(/N=C/c2ccc(O)cc2O)sc2c1CCC2,nt,-10.5%,-9.9%[59 µM],nt,?
COCCN(C(=O)COC(=O)CCc1ccccc1)c1c(N)n(Cc2ccccc2)c(=O)[nH]c1=O,14.6%,nt,-41.5%,-9.0%,9.9%
COc1ccc(N(C(=O)c2ccc(Cl)cc2)S(=O)(=O)c2ccc(C)cc2)cc1,31.7%,nt,11.0%[59 µM],-3.9%,2.8%
